Source: PubChem (National Center for Advancing Translational Sciences (NCATS))
Sampled rows, rich in hits. Any-hit rate of the full collection: about 19%.
AMA1 RON2 block: disrupts binding of P. falciparum AMA1 to RON2. AlphaScreen AMA1-biotinylated RON2 peptide binding. Potency, µM (top dose mostly 58.2 µM), without a hit: at the top dose activity change, negative = inhibition, usual class: inhibitors. actives 0.2% (n = 360,000);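 further: potency means the concentration at half of the fitted maximal effect; 0% = vehicle wells and -100% = peptide control; nearly all actives have a fitted effect of over 45% in size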
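AMA1 (3D7) with his tag at 25 nM final met compounds first, then biotinylated RON2 peptide at 25 nM; detection used donor plus acceptor beads, 10 µg/mL apiece, read by AlphaScreen after 30 min at room temperature.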
Pf growth 48h: P. falciparum growth inhibition at 48 hours (one generation); P. falciparum luciferase growth in erythrocytes, 48 h; Potency, µM (highest dose often 28.7 µM), for inactives: top-dose activity change, negative = inhibition, usual class: inhibitors; actives 5.9% (n = 310,000); AID 504832; further: potency means the concentration at half of the fitted maximal effect; on the % scale 0 is the no-effect control and ±100 the full control effect
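Erythrocytes infected with P. falciparum carrying an integrated firefly luciferase reporter (2% hematocrit, 0.1% parasitemia final) were exposed to compounds in RPMI 1640 with 0.5% Albumax at 37 C, 5% CO2. Growth inhibition was scored as reduced luminescence.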
SARS PLpro yeast: SARS-CoV PLP inhibition in yeast; Potency, µM (titrated, usually from 32.9 µM), inactives show at the highest dose activity, positive = growth rescue, actives largely listed as activators; S. cerevisiae expressing SARS-CoV PLpro, growth rescue; AID 485353; actives 0.19% (n = 330,000); calls by dose curve; further: potency means the concentration at half of the fitted maximal effect; 0% is about no effect; nearly all actives have a fitted effect of over 55% in size
CHX counter: counter-screen hit for Shiga toxin inhibitors, cycloheximide; cell reporter, cycloheximide protein synthesis inhibition counterscreen; max response, %; actives 12% (n = 300,000); AID 2314; in the data active means max response mostly above about 13%, no sharp cut-off; inactive means mostly below about 14%; further: read at 38.3 µM for the half of the compounds with a filed dose; 0% is about no effect
Pf growth 96h: P. falciparum growth inhibition at 96 hour, primary screen for plastid delayed-death inhibitors; P. falciparum luciferase reporter growth, 96 h; Potency, µM (top dose mostly 28.7 µM), without a hit: at the top dose activity change, negative = inhibition, hits mostly inhibitors; actives 6.9% (n = 320,000); AID 504834; further: potency means the concentration at half of the fitted maximal effect; on the % scale 0 is the no-effect control and ±100 the full control effect
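Cell-based qHTS: luciferase-tagged P. falciparum in erythrocytes (2% hematocrit, 0.05% parasitemia final) incubated with compounds for 96 hours, 37 C, 5% CO2; luciferase detection reagent then added and luminescence measured.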
Shiga inhibitor: inhibitors of Shiga toxin in Vero cells | AID 2315 | actives 9.2% (n = 290,000) | Vero cells, Shiga toxin protein synthesis inhibition reporter | inhibition, % at 38.7 µM; in the data active means inhibition mostly above about 28%, no sharp cut-off; inactive means mostly below about 43%; further: 0% is about no effect
* = called active by the depositor; i = inactive; ? = inconclusive; . = not tested or not shown; + = active, no number; [ ] = dose if it differs, or a comment. Unless noted, the call rests on the fitted dose curve; in most records, active means well fitted curve in the direction sought with a large enough effect; inconclusive means small, poorly fitted or top-dose-only effect, or another doubt; inactive means no such curve, though single readings can be large; an effect the other way counts as inactive or inconclusive.

SMILES	AMA1 RON2 block	Pf growth 48h	SARS PLpro yeast	CHX counter	Pf growth 96h	Shiga inhibitor
CCN(CC)c1ccc(C2C3CCCCC3(O)CCN2C(=O)c2cccs2)cc1 (stereo not drawn)	-13.7%[2.32 µM]	?	-4.8%	5.3	11.7µM*	12.9
CCC(C)c1ccc(O)c(NC(=S)NC(=O)c2cccnc2)c1 (stereo not drawn)	104.0%	?	-3.7%	12.2	26.5%	-0.7
CC[C@H](C)[C@H](NC(=O)[C@H](Cc1ccc(O)cc1)NC(=O)CNC(=O)[C@@H]1CCCN1C(=O)[C@H](CC(=O)O)NC(=O)[C@@H](N)CS)C(=O)NCC(=O)N[C@@H](CO)C(=O)N[C@@H](CCCN=C(N)N)C(N)=O	.	.	.	-4.1	.	-3.6
O[C@H]1C[C@H](c2ccc(Cl)cc2)N(Cc2cccs2)C[C@@H]1n1cc(-c2ccc(F)cc2)nn1	-9.6%	.	.	.	.	.
Cc1cc(C)n(-c2ccc(C(=O)Nc3nc4ccccc4s3)cc2)n1	-7.0%	126.0%	5.9%	19.8*	280.2%	26.0
COc1cc(/C=C2\SC(=S)N(NS(=O)(=O)c3ccc(C)cc3)C2=O)cc(OC)c1OC	12.3%	4.65µM*	-1.6%	0.7	?	11.4
COCCn1nnnc1C(c1cccs1)N1CCN(c2cccc(C(F)(F)F)c2)CC1 (stereo not drawn)	-20.1%	?	-4.7%	-2.3	.	-17.1
COc1cc(/C=N/Nc2nc3ccccc3s2)ccc1OC(=O)c1ccccc1F	-0.8%	-27.0%	6.8%	43.2*	?	+
CC(C)(C)NC(=O)c1ccncc1	3.1%	.	-1.9%	-1.9	10.4µM*	-6.1
Cc1ccccc1Nc1nccc(N(C)C)c1C#N	4.6%	23.3%	-0.3%	-1.2	?	7.7
Cc1cc(Br)ccc1NC(=O)c1sc2ncnc(N3CCN(c4ccccn4)CC3)c2c1C	18.4%	?	-5.6%	-3.2	6.4%	-2.1
O=C(COC(=O)CN1C(=O)c2ccccc2C1=O)NC1CCCC1	8.8%	-1.6%	-2.2%	-7.7	10.9%	-6.8
O=C(Nc1ccc(Cl)cc1)/C(=C/c1cccc(O)c1)c1nc2ccccc2s1	-6.3%	9.28µM*	-9.9%	94.7*	4.15µM*	154.0*
CCOC(=O)C1(CC2CCCCO2)CCN(C(=O)NCc2ccccc2)CC1 (stereo not drawn)	-6.7%	1.9%	0.4%	-1.4	?	-3.6
CC(C)c1cc(C(=O)N2CCN(C(c3ccccc3)c3ccccc3)CC2)no1	2.6%	9.28µM*	-47.9%	29.4*	.	31.9*
COc1ccc(-n2c(C)nn(CCOc3ccccc3)c2=O)cc1	8.1%	64.1%	-0.4%	28.5*	115.7%	57.9*
CCCCN(C(=O)CSCc1ccc(C)cc1)c1c(N)n(CCC)c(=O)[nH]c1=O	-7.8%	-1.7%	1.6%	1.4	40.7%	-4.5
CN(C)CCNC(=O)c1scc2c1CCCC2	3.5%	72.0%	2.3%	-1.7	0.0%	-7.0
Cc1ccc(/C=C/C(=O)Nc2ccccc2C(N)=O)cc1	16.7%	265.2%	-19.6%	45.9*	-19.8%	63.5*
CC(NC(=O)C(c1ccccc1)c1ccccc1)C(=O)N1CCCCC1 (stereo not drawn)	0.0%	-20.1%	4.3%	-1.3	-5.9%	-8.3
CC(C)(C)c1ccc(NC(=O)COc2ccc(-n3ccnc3)cc2)cc1	-13.6%	?	-16.1%	36.4*	.	48.9*
CCCc1cc(=O)[nH]c(SCC(=O)NCCC2=CCCCC2)n1	11.1%	-16.5%	-1.3%	8.7	0.0%	18.0
Cc1ccc(N2CCN(/N=C/c3sccc3C)CC2)cc1	-21.3%	23.3%	-4.3%	12.1*	39.9%	10.0
CN(Cc1ccccc1)S(=O)(=O)c1ccc(Cl)c(C(=O)OCC(N)=O)c1	-1.8%	28.4%	0.1%	19.9*	32.0%	36.8*
O=S(=O)(Nc1ccccc1)c1ccc(-c2csnn2)cc1	-3.4%	9.3%	0.5%	-3.2	35.2%	11.0
SMILES	AMA1 RON2 block	Pf growth 48h	SARS PLpro yeast	CHX counter	Pf growth 96h	Shiga inhibitor
CCOC(=O)c1c(C)[nH]c(C(=O)N(C)CC(=O)Nc2ccc(OCC)c(OCC)c2)c1C	-5.3%	.	.	.	.	.
O=C(CSc1nnnn1-c1ccc2c(c1)OCCO2)N1CCc2ccccc21	-1.9%	4.7%	4.4%	-6.8	.	-10.5
Cc1cc(N2CCOCC2)nc(SCC(=O)c2ccccc2)n1	2.4%	46.6%	10.5%	50.9*	?	95.8*
O=C(O)c1ccc(/C=N/Nc2cccc(C(F)(F)F)c2)cc1	11.2%	68.8%	-16.6%	56.4*	55.1%	120.4*
Cc1nn(CC2CC2)c(=O)n1-c1ccc(Oc2ccccc2)cc1	-0.5%	-23.9%	-1.0%	7.9	26.1%[5.75 µM]	1.1
O=C1C2C(c3ccccc3)(C(=O)N1c1ccc(Cl)cc1)C2(c1ccccc1)c1ccccc1 (stereo not drawn)	-8.7%	4.15µM*	-23.2%	-2.7	?	9.8
O=[N+]([O-])c1ccc(-c2nnc(-c3ccccc3)c(NCCCO)n2)cc1	1.7%	?	17.7%	-3.0	5.22µM*	22.6
Cc1ccc2occ(/C=N/NC(=O)c3ccncc3)c(=O)c2c1	126.3%	10.1%	6.8%	-4.0	3.7µM*	-10.9
O=C(CCOc1ccccc1)Nc1ccnn1C1CCN(CCc2ccccc2)CC1	18.0%	-20.6%	-3.6%	-6.7	13.1µM*	-7.9
O=[N+]([O-])c1cccc(CN2CCC(Cc3ccccc3)CC2)c1	?	0.0%	2.1%	-1.2	6.5%	4.5
Cc1ccc2nc(SCC(=O)Nc3ccc4c(c3)OCCO4)[nH]c2c1	-12.0%	.	-8.8%	26.4*	14.9%	29.9
COc1ccc(CCNC(=O)Cn2ccc3c(OC)cccc3c2=O)cc1OC	-6.4%	-13.8%	-0.5%	7.9	3.8%	12.1
CN(CC(=O)Nc1ccc(SC(F)F)cc1)C1CCCCC1	8.8%	-8.1%	0.4%	-0.2	3.7%	28.0
CCCCCCCCCCCCN1[C@@H](CC(=O)OC)c2cc(F)ccc2S1(=O)=O	18.1%	.	.	.	.	.
CC1CCCC(C)N1c1ccc(S(=O)(=O)N2CCOCC2)cc1Cl (stereo not drawn)	-1.8%	-18.7%	-21.6%	-1.1	-1.8%	-2.6
COc1cccc([C@@H]2Oc3ccc(OC)cc3C(=O)[C@H]2O)c1	20.9%	-21.6%	-3.4%	39.5*	3.7µM*	42.3*
COC(=O)c1sc(-c2ccc(Cl)cc2)cc1NC(=O)c1ccccc1C(=O)O	-1.7%	61.6%	-2.3%	31.3*	66.5%	72.0*
CCc1ccccc1NC(=O)CN1C(=O)C2CCCN2c2ncc(Cl)cc21 (stereo not drawn)	6.4%	?	-1.0%	0.3	26.2%	7.4
Clc1cccc(Cl)c1Cn1cnc2c(NCc3ccco3)ncnc21	-1.4%	-9.4%	16.6%	-6.2	.	-18.6
O=C(Cn1c(=O)[nH]c2ccccc2c1=O)Nc1cccnc1	-5.4%	13.9%	-0.6%	-1.1	36.2%	-7.4
CCOc1ccc(C(=O)C(c2ccccc2)N2CCOCC2)cc1 (stereo not drawn)	8.1%	-15.4%	-5.9%	-3.1	267.0%	-11.6
COc1ccc(NC(=O)/C(=C/c2ccc3c(c2)OCO3)NC(C)=O)cc1	1.5%	61.4%	8.8%	72.5*	459.5%	+
CCOc1cccc(OCCCOc2ccccc2)c1	91.4%	.	-0.7%	15.0*	-3.4%	13.2
